# From ChEMBL document CHEMBL4513216, “Probing the Open Global Health Chemical Diversity Library for Multistage-Active Starting Points for Next-Generation Antimalarials” (ACS Infect Dis, 2020)
# The whole screen tested about 69,000 compounds, of which about 8,600 (12%) showed an effect of 50% or more. For the sample, strong results were picked, then their nearest neighbours and some compounds at random.
# System: Plasmodium berghei
# Experiment: Screen against P. berghei liver stage (PbLuc), transformed with Luciferase, at 10uM
# Assay type: functional, HepG2
# Conditions: tested at 10 uM
row,Structure (SMILES),INHIBITION [%]
1,O=C1OC2(CCN(C(=O)C3NCCc4[nH]cnc43)CC2)c2ccccc21 (centres undefined),23.5
2,CC(C)CC(CO)NS(=O)(=O)Cc1ccon1 (centres undefined),23.8
3,CC(C)C(C(=O)N1CCN(c2nccs2)CC1)n1cncn1 (centres undefined),5.03
4,O=C(NCCCc1nc(=O)[nH][nH]1)c1ccc(Cl)cn1,67.5
5,CN(C(=O)Cc1ccccc1Cl)C1CCN(c2ccccn2)CC1,60.5
6,CCN(CC)C(=O)Cn1cc(C(=O)NCCc2scnc2C)nn1,10.6
7,CCc1nc(C2CCCN2Cc2cnc(C)cn2)no1 (centres undefined),-4.94
8,CCNC(=O)[C@@H]1C[C@H](NC(=O)Cn2ccnc2)CN1Cc1ccsc1,39.3
9,CN1CCN(S(=O)(=O)c2cccc(F)c2)c2ccccc21,46.6
10,COc1ccc2c(c1)OCC(CNC(=O)c1cnc(O)cn1)C2 (centres undefined),12.9
11,O=C(c1ccoc1)N1CC[C@@H]2O[C@H](COCc3ccccn3)CC[C@@H]21,34.1
12,O=C(O)c1ncccc1N1CCCCC1,6.83
13,Nc1nccnc1C1CN(C(=O)c2cnc(C3CC3)nc2)CCO1 (centres undefined),26.8
14,CSC1(CNC(=O)NCc2sccc2C)CCOCC1,30.4
15,c1nc2c(c(NCCCn3cncn3)n1)CCN(CC1CCOC1)CC2 (centres undefined),31.6
16,Cc1ccc(NC(=O)[C@H]2C[C@H](C(=O)O)CN(CC3CC3)C2)cn1,39.4
17,c1cnc(N2CCC3(CCN(CC4CCCC4)CC3)C2)nc1,28.4
18,O=C1C(NS(=O)(=O)c2cccc(F)c2)CCN1Cc1ccccc1 (centres undefined),-5.25
19,O=C(NC1CC1)c1cccc(Oc2ccc3nncn3n2)c1,-34.4
20,Cc1nc(NC(=O)OC(C)(C)C)sc1C(=O)O,46.6
21,O=C([C@@H]1CCO[C@@H]2CCN(CCc3ccccc3)C[C@@H]21)N1CCCC1,-101
22,Cc1ccc(C)c(OC2CCN(C(=O)CNc3ccccc3Cl)CC2)c1,83.9
23,OCCN1CCN(Cc2cnc3c(-c4ccccc4)cnn3c2)CC1,44.8
24,COCCC(=O)N1CC2(CCN(Cc3ccoc3)C2)C1,54.6
25,C=C(C)COc1cccc(C(=O)N2CCC(O)(c3ccccc3)CC2)c1,65.6
26,CN1CCC2(CC1)C(=O)N(c1cccnc1)c1ccc(F)cc12,-45.8
27,Cc1cnn(CC2CCCN2CC(=O)Nc2cc(C)no2)c1 (centres undefined),-0.219

row,Structure (SMILES),INHIBITION [%]
1,Cc1cc(C)n(CC2CCCCN2CC(=O)Nc2nccs2)n1 (centres undefined),77.6
2,Cc1cc(C)c(CCNC(=O)CN2CCCN(C(N)=O)CC2)c(C)c1,66.6
3,CCCc1noc(C(C)N(CC)Cc2ccco2)n1 (centres undefined),-30.5
4,O=C(NCC1CCCN1CCc1ccccc1)NCC1(O)CCC1 (centres undefined),19.2
5,OC(CN1CCN(Cc2ccc(F)cc2)CC1)C1CC1 (centres undefined),-0.113
6,Cn1ncc2c(NCCn3cccc3)nc(C3CCCC3)nc21,29.4
7,CN(C)c1ncc(C(=O)N2C[C@H]3CC(Oc4ccccc4)C[C@H]3C2)cn1 (some centres undefined),2.35
8,Cc1cc(N2CCc3c(ncn3C)C2)nc(N)n1,-14.9
9,CCS(=O)(=O)NCCNC(C)(C)c1nc(C)cs1,-7.72
10,Cc1ccc(OCC(C)NS(=O)(=O)Cc2ccon2)cc1 (centres undefined),48.5
11,Cc1nc(COC[C@H]2CC[C@H]3NCC[C@H]3O2)cs1,51.2
12,Cn1nc(C(=O)NCc2ccccc2C(F)(F)F)c2c1CCS(=O)(=O)C2,45.8
13,CCc1cnc(CN(C)C2CCN(CC3CCC3)C2)o1 (centres undefined),-0.532
14,Cc1cc2[nH]c(=O)c(=O)[nH]c2cc1S(=O)(=O)NC1CCCCC1,-27.7
15,CC(C)SCc1cccc(NC(=O)NCCc2nnc[nH]2)c1,56.3
16,Cc1ccccc1C1(CNc2nnc(C)c(C)c2C#N)CCOCC1,17.4
17,O=C(CC1[C@H]2CN(Cc3ccc(F)cc3)C[C@@H]12)N1CCCC1 (some centres undefined),-7.28
18,CCc1cccc(OCCCN(C)C(=O)CN2CCNC2=O)c1,17
19,Cc1nn(C)cc1-c1ccnc(N(C)Cc2ccc(F)cc2)n1,30.1
20,CN1CC(c2cc(O)nc(NCc3ccccc3Cl)n2)CC1=O (centres undefined),30.4
21,COc1ccccc1CC(C)CC(=O)O (centres undefined),29.3
22,Cc1cn2c(n1)CCC(NC(=O)c1csc(C(C)C)n1)C2 (centres undefined),19.5
23,COc1ccc2c(c1)C(=O)NC1(CC2)CCN(Cc2ccc(F)cc2)C1 (centres undefined),13.621
24,CCCc1n[nH]c(C2CN(C(=O)CCCn3ccnc3C)CCO2)n1 (centres undefined),87.2
25,Cc1cc(N)nc(SC2CCN(c3ccccc3)C2=O)n1 (centres undefined),6.94
26,COCCN1CCC2(CC1)CN(CCn1cccn1)C(=O)CO2,23.3
27,N#CC1(NC(=O)CN2CCC(c3ccnn3CCO)CC2)CCCC1,37.9
